# Source: PubChem BioAssay
# Activity calls are given as the source filed them. Unless noted, the rule behind the calls is not given here.
# Legend:
# [1] = Plasmodium falciparum growth inhibition, primary screen, strain 3D7, DAPI fluorescence, 100 nL (AID 1184);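 note: parasites grown inside human red blood cells in medium with human serum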; conditions: P. falciparum 3D7 growth, 3 d, higher = more signal
# [2] = target: Homeobox protein Hox-A13 (Mus musculus) (UniProt Q62424); test: inhibitors of HoxA13-DNA binding, primary screen, biochemical, fluorescence polarization, labeled oligonucleotide (AID 1185); conditions: 15 min, higher = more signal, called active from +8 up or from −8 down
# [3] = inhibitors of hydroxyurea-induced Chk1 phosphorylation, primary screen, imaging, HeLa, phospho-Chk1 antibody, percent positive cells (AID 1186); conditions: hydroxyurea-induced phospho-Chk1 immunofluorescence imaging, higher = more signal
# [4] = inhibitors of hydroxyurea-induced Chk1 phosphorylation, primary screen, imaging, HeLa, phospho-Chk1 nuclear intensity (AID 1187); conditions: hydroxyurea-induced phospho-Chk1 immunofluorescence imaging, higher = more signal; note: test concentration not given here
# Chain of Homeobox protein Hox-A13 (Mus musculus) (Q62424 whole entry, looked up): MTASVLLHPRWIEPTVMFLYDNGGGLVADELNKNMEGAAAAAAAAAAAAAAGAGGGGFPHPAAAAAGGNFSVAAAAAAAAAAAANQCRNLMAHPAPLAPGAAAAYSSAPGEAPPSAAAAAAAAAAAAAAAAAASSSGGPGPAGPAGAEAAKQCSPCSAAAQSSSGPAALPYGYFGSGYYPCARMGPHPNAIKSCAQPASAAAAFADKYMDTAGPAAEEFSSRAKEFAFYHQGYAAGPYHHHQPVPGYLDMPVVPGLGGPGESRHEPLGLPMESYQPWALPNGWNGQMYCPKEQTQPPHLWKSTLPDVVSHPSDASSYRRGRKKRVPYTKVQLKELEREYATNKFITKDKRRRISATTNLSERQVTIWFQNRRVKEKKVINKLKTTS
SMILES,z-score [1],z-score [2],z-score [3],z-score [4]
C[N+](C)(C)CCCC[C@@H]1NC(=O)[C@H]2C[C@@H](C(=O)NCCCCCN)[C@@H](c3cccc(OCCO)c3)N2C1=O,-1.09,-2.19 (inactive),0.287 (inactive),0.7 (inactive)
COC(=O)c1c2oc(c1C(=O)OC)C(=O)N[C@@H](C(C)C)Cn1nncc1C1(CCCCC1)NC(=O)N[C@H](CO)CC2,0.0974,-1.72 (inactive),-0.259 (inactive),0.158 (inactive)
CCCCCN1CC=CC23O[C@@H]4/C=C\CCC(C)OC(=O)C4[C@H]2C(=O)N(CCO)[C@@H]3C1=O (stereo partly specified),-1.41,-3.89 (inactive),-0.174 (inactive),0.125 (inactive)
O=C1c2ccccc2[C@@]2(Cc3ccccc3N(CC(F)(F)F)C2=O)[C@H](c2ccc(CO)cc2)N1Cc1ccccc1C(F)(F)F,0.226,-0.0255 (inactive),-0.563 (inactive),-0.816 (inactive)
COCCOC(=O)N1C(=O)[C@@]2(c3cc(C#CC4(O)CCCCCC4)ccc31)[C@H](c1ccc(O)cc1)N1[C@H](c3ccccc3)[C@H](c3ccccc3)OC(=O)[C@H]1[C@@H]2C(N)=O,-0.5,-2.38 (inactive),0.178 (inactive),0.0653 (inactive)
O=C1N(CCS(=O)(=O)c2ccccc2)Cc2ccccc2[C@@H]2OC(c3ccc(OCCCO)cc3)=N[C@]12Cc1ccccc1,-2.19,2.39 (inactive),-0.354 (inactive),0.111 (inactive)
CCCNC(=O)[C@@H]1c2ccccc2C(=O)N(Cc2cc(C(F)(F)F)cc(C(F)(F)F)c2)[C@H]1c1ccc(CO)cc1,-1.64,-1.94 (inactive),-0.319 (inactive),0.0789 (inactive)
Cc1ccc(S[C@]2(C(=O)NCCN3CCOCC3)CC(=O)N(Cc3cc(C(F)(F)F)cc(C(F)(F)F)c3)[C@@H]2c2ccc(CO)cc2)cc1,-0.578,-1.78 (inactive),-0.999 (inactive),-2.03 (inactive)
CC(C)C[C@@H]1NC(=O)[C@H]2C[C@@H](C(=O)NCCCC[N+](C)(C)C)[C@@H](c3cccc(OCCO)c3)N2C1=O,1,-2.24 (inactive),0.656 (inactive),0.824 (inactive)
COc1ccc(C#Cc2ccc3c(c2)[C@]2(C(=O)N3)[C@H](c3ccc(O)cc3)N3[C@H](c4ccccc4)[C@H](c4ccccc4)OC(=O)[C@H]3[C@@H]2C(=O)N2CCN(c3ncccn3)CC2)cc1,-2.28,0.562 (inactive),0.396 (inactive),0.583 (inactive)
COc1ccc(C(=O)Nc2cccc(CN3C(=O)[C@@]4(O[C@@H](CCO)[C@H]([Si](C)(C)c5ccc(OC)cc5)[C@H]4C)c4ccccc43)c2)cc1,-2.7,-2.09 (inactive),-1.08 (inactive),-0.215 (inactive)
CCOC(=O)C[C@H]1[C@H](OC(=O)c2ccc(C(=O)c3ccccc3)cc2)[C@@H](NC(=O)Cc2ccc(OC)cc2)c2cc(OCCCO)ccc2N1C(=O)Cc1ccc(OC)cc1,-0.283,-2.01 (inactive),0.0944 (inactive),0.0944 (inactive)
[N-]=[N+]=Nc1ccccc1[C@H]1OC(c2ccc(OCCCO)cc2)=N[C@@]1(Cc1ccccc1)C(N)=O,-1.96,-3.95 (inactive),-0.313 (inactive),-0.179 (inactive)
Cc1ccc(N2C(=O)c3ccccc3[C@](C)(C(=O)NCC(F)(F)F)[C@@H]2c2ccc(CO)cc2)nc1,-1.36,-1.16 (inactive),-0.326 (inactive),-0.277 (inactive)
C=CCC(OC(C)=O)[C@@H]1[C@@H](N(Cc2ccc(-c3cccc(C(F)(F)F)c3)o2)C(=O)c2ccc(-c3ccccc3)cc2)c2cc(OCCCO)ccc2N1C(=O)Cc1ccc(OC)cc1 (stereo partly specified),-0.809,-0.497 (inactive),-0.138 (inactive),-0.0148 (inactive)
CC(C)(C)OC(=O)CC[C@@]1(C(=O)NCc2ccccc2)N=C(c2ccc(OCCCO)cc2)O[C@@H]1c1ccccc1CN=[N+]=[N-],-2.72,-0.088 (inactive),-0.763 (inactive),-0.84 (inactive)
COc1ccc([Si](C)(C)[C@@H]2[C@@H](CC(=O)N3CCC[C@H]3CO)O[C@]3(C(=O)N(Cc4ccc(I)cc4)c4ccccc43)[C@H]2C)cc1,-2.17,-2.86 (inactive),-0.703 (inactive),-0.413 (inactive)
C=C(CCCC)/C(=C/C[C@H](OC(=O)c1ccncc1)c1ccc(CO)o1)c1cnc2ccccc2c1,-0.209,-4.76 (inactive),-0.762 (inactive),-0.937 (inactive)
CN(C)CCCC[C@@H]1NC(=O)[C@@H]2C[C@H](C(=O)NCCCCCNC(=O)CS)[C@H](c3cccc(OCCO)c3)N2C1=O,-1.46,-1.12 (inactive),0.27 (inactive),0.302 (inactive)
COC(=O)C1=CC(CCCO)=CC(C2CC2)N(Cc2cc3c(cc2Br)OCO3)C=C1C(=O)OC (stereo unspecified),-0.963,-4.63 (inactive),-0.203 (inactive),-0.201 (inactive)

SMILES,z-score [1],z-score [2],z-score [3],z-score [4]
COCCCNC(=O)[C@@]1(Cc2ccccc2CN=[N+]=[N-])COC(c2ccc(OCCCO)cc2)=N1,-2.1,-4.83 (inactive),-0.742 (inactive),-0.73 (inactive)
COC(=O)C(CC#Cc1ccc2c(c1)[C@]1(C(=O)N2)[C@H](c2ccccc2OCCO)N2[C@H](c3ccccc3)[C@H](c3ccccc3)OC(=O)[C@H]2[C@@H]1C(=O)N1CCCCCCC1)C(=O)OC,-2.2,3.62 (inactive),0.114 (inactive),0.72 (inactive)
CC(C)(C)OC(=O)CC[C@@]12N=C(c3ccc(OCCCO)cc3)O[C@@H]1c1ccccc1CN(Cc1ccccc1)C2=O,-2.3,-1.33 (inactive),-0.543 (inactive),0.0228 (inactive)
COc1ccc([Si](C)(C)[C@@H]2[C@@H](CCn3cc(CCO)nn3)O[C@]3(C(=O)N(Cc4ccc(N5C(=O)c6cccc7cccc5c67)cc4)c4ccccc43)[C@H]2C)cc1,-2.41,-1.56 (inactive),-1.02 (inactive),-0.956 (inactive)
COC(=O)C(CC#Cc1ccc2c(c1)[C@]1(C(=O)N2)[C@H](C(=O)O)[C@H]2C(=O)O[C@H](c3ccccc3)[C@H](c3ccccc3)N2[C@@H]1c1ccc(OCCO)cc1)C(=O)OC,-2.14,-6.34 (inactive),-0.192 (inactive),0.124 (inactive)
COc1ccc([Si](C)(C)[C@H]2[C@H](CC(=O)N(CCO)Cc3ccccc3)O[C@@]3(C(=O)N(Cc4cccc(N5C(=O)COc6ccccc65)c4)c4ccccc43)[C@@H]2C)cc1,-2.28,-1.15 (inactive),-0.567 (inactive),0.722 (inactive)
COCCCNC(=O)[C@@]1(C)c2ccccc2C(=O)N(Cc2cc(F)cc(C(F)(F)F)c2)[C@H]1c1ccc(CO)cc1,-0.753,-2.01 (inactive),-0.1 (inactive),0.802 (inactive)
C=C[C@H](OC)[C@@H](OC(=O)Nc1ccc(OC)cc1)c1ccc(OC)c(O)c1,-0.294,-2.75 (inactive),0.0254 (inactive),0.471 (inactive)
CC(C)N1CC=CC23O[C@@H]4/C=C\CCCOC(=O)C4[C@H]2C(=O)N(CCCO)[C@@H]3C1=O (stereo partly specified),-0.723,-4.49 (inactive),-0.235 (inactive),0.101 (inactive)
C=C(C1=CCN(S(=O)(=O)c2ccc(C)cc2)C1)[C@@H](OC(C)=O)[C@@H]1CCCN1S(=O)(=O)c1ccccc1[N+](=O)[O-],-2.68,-3.62 (inactive),-0.353 (inactive),0.0039 (inactive)
CC(CO)N1C(=O)[C@@H]2C3C(=O)OCCC/C=C\[C@H]3OC23C=CCN(Cc2ccccc2)C(=O)[C@@H]13 (stereo partly specified),-0.518,-5.46 (inactive),-0.6 (inactive),-0.674 (inactive)
C=C(COC)C(=O)CC[C@@H](OC(=O)c1ccccc1-c1ccccc1C(=O)O)c1cccc(OCCO)c1,-1.24,-4.82 (inactive),0.273 (inactive),-0.307 (inactive)
C=C(COC)/C(=C/C[C@H](OC(C)=O)c1cccc(OCCO)c1)c1cc(C(=O)OC)ccc1OC,-2.67,-2.39 (inactive),-0.283 (inactive),-0.727 (inactive)
COCCCNC(=O)[C@@]1(CCS(=O)(=O)c2ccccc2)N=C(c2ccc(OCCCO)cc2)O[C@H]1c1ccccc1CN=[N+]=[N-],-2.68,-1.88 (inactive),-1.07 (inactive),-1.61 (inactive)
C[C@@H](OCc1ccccc1)C1NC(=O)[C@@]23C(=O)N[C@@H](Cc4ccccc4)C2[C@H](C)[C@@]2(C)O[C@H]2C3/C=C/C/C=C\CNC(=O)[C@@H]2CCCN2C1=O (stereo partly specified),-2.58,-7.05 (inactive),0.0938 (inactive),0.427 (inactive)
CC(=O)NCCCC[C@@H]1NC(=O)[C@@H]2C[C@H](C(=O)O)[C@H](c3cccc(OCCO)c3)N2C1=O,-0.313,0.294 (inactive),-0.0079 (inactive),0.165 (inactive)
COCCOC(=O)N1C(=O)[C@@]2(c3cc(C#CCNC(N)=O)ccc31)[C@H](c1ccccc1OCCO)N1[C@H](c3ccccc3)[C@H](c3ccccc3)OC(=O)[C@H]1[C@@H]2C(=O)Nc1nc2ccccc2s1,-1.89,1.57 (inactive),-0.298 (inactive),-0.154 (inactive)
CCOC(=O)C[C@H]1[C@H](OC(=O)c2ccc(-c3ccccc3)cc2)[C@@H](NC(=O)C2CCCCC2)c2cc(OCCCO)ccc2N1C(=O)c1ccc2ccccc2n1,-0.915,-0.844 (inactive),-0.807 (inactive),-0.479 (inactive)
COCCOC(=O)N1C(=O)[C@@]2(c3ccccc31)[C@H](C(=O)Nc1nc3ccccc3s1)[C@H]1C(=O)O[C@H](c3ccccc3)[C@H](c3ccccc3)N1[C@@H]2c1ccc(O)cc1,0.112,0.895 (inactive),-0.2 (inactive),0.3 (inactive)
